# Measurements taken from PubChem BioAssay AID2284386 (EPA ToxCast).
# The source made the active and inactive calls. How the source made its calls: active means hit-call score of the fitted dose curve at least 0.9, where 1 is the maximum; inactive means score below 0.9.
# Molecular target: Peroxisome proliferator-activated receptor gamma (Homo sapiens) (UniProt P37231)
# Test: ERF_FR_NR_COA_hPPARG: Eurofins (ERF) Nuclear Receptor (NR) Functional Coactivator Assay for human Peroxisome Proliferator-activated Receptor gamma (PPARg) Agonism, conducted at France lab site
# Procedure: ERF_FR_NR_COA_hPPARG is a biochemical, single-readout assay that uses extracted gene-proteins in a cell-free assay. Measurements were taken 2 hours after chemical dosing in a 384-well plate. See PPARgamma Human NHR Functional Agonist Coactivator Assay, Cerep.ERF_FR_NR_COA_hPPARG is an assay component calculated from the ERF_FR_NR_COA_hPPARG assay. It is designed to measure FRET using a type of binding reporter as detected by fluorescence intensity of Rosiglitazone with fluorimetry technology.Data from the assay component ERF_FR_NR_COA_hPPARG was analyzed at the assay endpoint, ERF_FR_NR_COA_hPPARG, in the positive analysis fitting direction relative to DMSO as the negative control and baseline of activity. Using a type of binding reporter, gain-of-signal activity can be used to understand changes in binding as they relate to gene PPARG. […]
# Test compound and/or vehicle is incubated with the 2 nM receptors and coactivator peptide for 180 minutes at room temperature. Determination of the amount of complex formed is read spectrofluorimetrically (excitation: 337 nm, emission: 520/490 nm). Test compound-induced increase fluorescence by 50 percent or more (>/=50%) relative to 1 uM GW1929 response indicates possible PPARgamma receptor agonist activity. […]
# Chain of Peroxisome proliferator-activated receptor gamma (Homo sapiens) (P37231 whole entry, looked up): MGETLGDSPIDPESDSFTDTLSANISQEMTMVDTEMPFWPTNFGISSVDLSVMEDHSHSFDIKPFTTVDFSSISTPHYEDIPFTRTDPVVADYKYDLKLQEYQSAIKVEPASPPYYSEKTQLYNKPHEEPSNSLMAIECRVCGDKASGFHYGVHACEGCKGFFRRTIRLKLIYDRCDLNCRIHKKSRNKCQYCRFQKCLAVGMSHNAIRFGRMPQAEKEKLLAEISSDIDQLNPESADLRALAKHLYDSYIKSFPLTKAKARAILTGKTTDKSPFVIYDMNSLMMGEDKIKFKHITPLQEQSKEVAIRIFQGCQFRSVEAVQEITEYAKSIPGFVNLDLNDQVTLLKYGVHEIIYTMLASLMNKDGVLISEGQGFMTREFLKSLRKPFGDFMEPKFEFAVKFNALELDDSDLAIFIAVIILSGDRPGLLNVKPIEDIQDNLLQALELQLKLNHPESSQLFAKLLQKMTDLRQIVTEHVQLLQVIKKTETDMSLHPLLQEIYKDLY
structure (smiles),measurement,value
O=S(=O)(O)C(F)(F)C(F)(F)C(F)(F)C(F)(F)C(F)(F)C(F)(F)C(F)(F)C(F)(F)F,outcome,inactive
